{"source": "paper PMC12618258", "assay_in_all_cases": "cross-link between two proteins; cross-linking mass spectrometry", "key": {"[1]": {"target": "Large ribosomal subunit protein eL24 (UniProt P83731)"}, "[2]": {"target": "Large ribosomal subunit protein eL38 (UniProt P63173)"}, "[3]": {"target": "Large ribosomal subunit protein eL30 (UniProt P62888)"}, "[4]": {"target": "Large ribosomal subunit protein eL6 (UniProt Q02878)"}, "[5]": {"target": "Large ribosomal subunit protein uL3 (UniProt P39023)"}}}
{"substance": "Large ribosomal subunit protein eL31, P62899", "values": [{"measurement": "listed as a hit", "setting": "[1]", "result": "yes"}]}
{"substance": "Large ribosomal subunit protein eL22, P35268", "values": [{"measurement": "listed as a hit", "setting": "[1]", "result": "yes"}, {"measurement": "listed as a hit", "setting": "[2]", "result": "yes"}]}
{"substance": "Small ribosomal subunit protein uS4, P46781", "values": [{"measurement": "listed as a hit", "setting": "[3]", "result": "yes"}]}
{"substance": "Small ribosomal subunit protein uS5, P15880", "values": [{"measurement": "listed as a hit", "setting": "[4]", "result": "yes"}]}
{"substance": "Large ribosomal subunit protein eL13, P26373", "values": [{"measurement": "listed as a hit", "setting": "[5]", "result": "yes"}]}
